Screening results as filed in PubChem BioAssay.
Shown are actives, neighbours in structure and some others; about 12% of the full set was active somewhere.
AmpC inh detg: qHTS Inhibitors of AmpC Beta-Lactamase (assay with detergent); AmpC hydrolysis of nitrocefin, absorbance 480 nm, 0.01% Triton; Potency, µM (doses to about 114 µM), for inactives: top-dose activity change, negative = inhibition, hits mostly inhibitors; hit rate 0.041% among 370,000;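 further: 0% = no-compound wells and -100% = no-enzyme wells; nearly all actives have a fitted effect of over 25% in size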
Target sequence (P00811 whole entry, looked up): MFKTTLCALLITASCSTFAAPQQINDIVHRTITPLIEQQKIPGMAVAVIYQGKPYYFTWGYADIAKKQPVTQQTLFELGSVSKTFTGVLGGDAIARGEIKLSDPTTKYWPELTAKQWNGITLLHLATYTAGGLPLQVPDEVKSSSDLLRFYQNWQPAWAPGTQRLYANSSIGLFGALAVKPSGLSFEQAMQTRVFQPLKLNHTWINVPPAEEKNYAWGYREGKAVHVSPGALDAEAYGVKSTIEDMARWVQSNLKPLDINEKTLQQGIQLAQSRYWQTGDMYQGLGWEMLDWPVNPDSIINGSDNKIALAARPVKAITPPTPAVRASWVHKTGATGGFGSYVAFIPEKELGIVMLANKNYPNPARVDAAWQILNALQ
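20 mM phosphate pH 7.0 + 0.01% (detergent screen) or 0.0001% Triton X-100; 5.3 nM AmpC reagent; cpd preinc 15 min RT; nitrocefin (800 uM stock) to start; A480 q20 s × 4 min; Activity was normalised to no-enzyme and no-compound control wells.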
AmpC no deterg: qHTS Inhibitors of AmpC Beta-Lactamase (assay without detergent) | AmpC nitrocefin hydrolysis, absorbance 480 nm, 0.0001% Triton | P00811 | hit rate 0.52% among 330,000 | AID 485341, 2010 | Potency, µM (top dose mostly 57.1 µM), inactives show top-dose activity change, negative = inhibition, hits mostly inhibitors;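 further: plate controls were no compound for no effect and no enzyme for full effect; nearly all actives have a fitted effect of over 20% in size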
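AmpC (5.3 nM in the dispensed reagent) in 20 mM phosphate pH 7.0 with 0.01% (detergent screen) or 0.0001% Triton X-100 was preincubated with compounds for 15 min at room temperature. Nitrocefin was then added from an 800 uM solution, and hydrolysis was followed at 480 nm.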
SARS PLP yeast: qHTS of Yeast-based Assay for SARS-CoV PLP; S. cerevisiae expressing SARS-CoV PLpro, growth rescue; Potency, µM (series often up to 32.9 µM), inactives show top-dose activity, positive = growth rescue, hits mostly activators; hit rate 0.19% among 330,000; AID 485353, 2010; calls by dose curve; further: 0% is about no effect; nearly all actives have a fitted effect of over 55% in size
Pf growth 48h: Primary qHTS for delayed death inhibitors of the malarial parasite plastid, 48 hour incubation | P. falciparum luciferase growth in erythrocytes, 48 h | Potency, µM (series often up to 28.7 µM), for inactives: top-dose activity change, negative = inhibition, most hits filed as inhibitors | hit rate 5.9% among 310,000; further: on the % scale 0 is the no-effect control and ±100 the full control effect
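Compounds are pin-transferred into medium, infected erythrocytes (2% hematocrit, 0.1% parasitemia final) are added, and plates sit one parasite generation at 37 C in 5% CO2. Detection reagent is then added and luminescence measured.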
Pf growth 96h: Primary qHTS for delayed death inhibitors of the malarial parasite plastid, 96 hour incubation; Potency, µM (top dose mostly 28.7 µM), without a hit: at the top dose activity change, negative = inhibition, hits mostly inhibitors; P. falciparum luciferase reporter growth, 96 h; hit rate 6.9% among 320,000; AID 504834, 2011; further: on the % scale 0 is the no-effect control and ±100 the full control effect
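96 h incubation, 37 C, 5% CO2, of luciferase-reporter P. falciparum-infected RBCs (2% hematocrit, 0.05% parasitemia final) with test compounds; endpoint luminescence.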
Sm TGR inh: qHTS Assay for the Inhibitors of Schistosoma Mansoni Peroxiredoxins | Schistosoma mansoni thioredoxin glutathione reductase (TGR), Q962Y6 | purified TGR, DTNB reduction, TNB absorbance 405 nm | Potency, µM (top dose mostly 114 µM), for inactives: at the top dose activity change, negative = inhibition, most hits filed as inhibitors | hit rate 3% among 360,000; further: on the % scale 0 is the no-effect control and ±100 the full control effect; nearly all actives have a fitted effect of over 60% in size
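TGR 20 nM + NADPH 100 uM (dispensed conc.), cpd preinc 15 min RT; start with NADPH (500 uM addition) then DTNB (15 mM addition). Kinetic TNB absorbance, 405 nm filter. Four-parameter Hill fit across titration.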
An asterisk follows results filed as active; ! = a repeat was not active. Unless noted, the call rests on the fitted dose curve; in most records, active means well fitted curve in the direction sought with a large enough effect; inconclusive means small, poorly fitted or top-dose-only effect, or another doubt; inactive means no such curve, though single readings can be large; an effect the other way counts as inactive or inconclusive. Potency means the concentration at half of the fitted maximal effect.

What do the screens show for `COCC(C)NC(=O)Cc1ccc(Cl)cc1` (centres undefined)?
AmpC inh detg: 3.7%; AmpC no deterg: -11.1%; SARS PLP yeast: -0.9%; Pf growth 48h: 28.5%; Pf growth 96h: 17.4%; Sm TGR inh: 3.7%

How did Cc1ccn2cc(C(=O)Nc3ccc4c(c3)OCCO4)nc2c1 do in these assays?
AmpC inh detg: -8.0%; AmpC no deterg: -15.8%; SARS PLP yeast: -16.8%; Pf growth 48h: 172.8%; Pf growth 96h: -41.1%; Sm TGR inh: 1.8%

Results for CCc1c(C)nc2cc(-c3ccc(OC)c(OC)c3)nn2c1N1CCCC1 ?
AmpC inh detg: -8.2%; AmpC no deterg: 202.8%; SARS PLP yeast: -28.9%; Pf growth 48h: 13.1µM*; Pf growth 96h: 0.0%; Sm TGR inh: 1.0%

How did Cc1oc(-c2cccc(Cl)c2)nc1CSc1nnc(C)n2c1cc1occc12 do in these assays?
AmpC inh detg: -10.5%; Sm TGR inh: 1.0%

How did CCN(CC)C(=O)[C@H]1C[C@H](CC(=O)NC(C)(C)C)C(=O)N2CCc3c([nH]c4ccc(Cl)cc34)[C@]12C do in these assays?
AmpC no deterg: 210.3%; SARS PLP yeast: 5.8%

Results for CN(C)CCn1c(=O)n(-c2cccc(Cl)c2)c(=O)c2c3c(sc21)CCCCC3 ?
AmpC inh detg: 5.1%; AmpC no deterg: 152.3%; SARS PLP yeast: 0.9%; Pf growth 48h: 13.1µM*; Pf growth 96h: inconclusive; Sm TGR inh: 6.3%

What do the screens show for `CCCS(=O)(=O)c1nc(S(=O)(=O)c2ccc(C)cc2)c(N2CCC(C)CC2)s1`?
AmpC inh detg: -3.2%; AmpC no deterg: -7.9%; SARS PLP yeast: -2.3%; Pf growth 48h: inconclusive; Pf growth 96h: 14.7µM*; Sm TGR inh: -4.9%

What do the screens show for `COc1ccc(/C=C/c2nc(C#N)c(N3CCCCC3)o2)cc1OC`?
AmpC inh detg: 22.8%; Sm TGR inh: 5.7%

What do the screens show for `Cc1cccc(OCCC(=O)OCC(=O)Nc2c(C)nn(-c3ccccc3)c2C)c1`?
AmpC inh detg: -14.9%; AmpC no deterg: inconclusive; SARS PLP yeast: inconclusive; Pf growth 48h: -0.6%; Pf growth 96h: 8.6%; Sm TGR inh: 0.4%

Results for Cc1cccn2c(=O)nc(SCC(=O)N3N=C(c4cccs4)CC3c3ccc(F)cc3)nc12 (centres undefined) ?
AmpC inh detg: 0.0%; AmpC no deterg: 68.3%; SARS PLP yeast: 0.8%; Pf growth 48h: 8.28µM*; Pf growth 96h: 3.7µM*; Sm TGR inh: -1.2%

Results for COCCN=C1N[C@@H](c2ccccc2)C(C(=O)OC)=C(C)N1Cc1ccccc1 ?
AmpC inh detg: inconclusive; AmpC no deterg: -3.7%; SARS PLP yeast: 5.4%; Pf growth 48h: 10.9%; Pf growth 96h: inconclusive; Sm TGR inh: 22.4µM*!

How did CCn1cc(/C=C/c2cc[n+](C)cc2)c2ccccc21 do in these assays?
AmpC inh detg: -6.4%; AmpC no deterg: 22.2%; SARS PLP yeast: -1.1%; Pf growth 48h: 0.37µM*; Pf growth 96h: 0.208µM*; Sm TGR inh: -20.6%

How did CC1=C(C(=O)Nc2ccccc2)C(c2ccc[nH]2)n2ncnc2N1 (centres undefined) do in these assays?
AmpC inh detg: -0.6%; AmpC no deterg: -39.6%; SARS PLP yeast: -2.4%; Pf growth 48h: 8.9%; Pf growth 96h: 5.8%; Sm TGR inh: 28.2µM*

What do the screens show for `O=C(N/N=C/c1ccncc1)c1cccc(S(=O)(=O)Nc2ccc(Cl)cc2)c1`?
AmpC inh detg: -11.2%; AmpC no deterg: -21.7%; SARS PLP yeast: 0.7%; Pf growth 48h: -22.0%; Pf growth 96h: -44.9%; Sm TGR inh: 0.7%

How did CCn1c(C)nc2cc(C(=O)N=Nc3c(O)[nH]c4c(C)cc(C)cc34)ccc21 do in these assays?
AmpC inh detg: -1.7%; AmpC no deterg: -11.2%; SARS PLP yeast: 16.8%; Pf growth 48h: 9.28µM*; Pf growth 96h: 6.57µM*; Sm TGR inh: 7.2%

Results for CC(=O)c1cccc(NC(=O)C2CCN(S(=O)(=O)c3ccc4c(c3)oc(=O)n4C)CC2)c1 ?
AmpC inh detg: 10.5%; Sm TGR inh: -1.2%

How did Cc1cccc2[nH]c(-c3ccc(NC(=O)c4ccco4)cc3)nc12 do in these assays?
AmpC inh detg: inconclusive; AmpC no deterg: inconclusive; SARS PLP yeast: -0.7%; Pf growth 48h: -45.4%; Pf growth 96h: 0.415µM*; Sm TGR inh: -1.4%

Results for CCCOc1ccccc1C1Oc2nc(SC)nnc2-c2ccccc2N1C(C)=O (centres undefined) ?
AmpC inh detg: 9.9%; Sm TGR inh: 21.7%

How did O=C1C(Cl)=C(N2CCOCC2)C(=O)N1c1ccccc1Cl do in these assays?
AmpC inh detg: inconclusive; AmpC no deterg: -3.0%; SARS PLP yeast: 10.1%; Pf growth 48h: -3.0%; Pf growth 96h: 5.4%; Sm TGR inh: -23.3%

How did C=CCn1c(C)c(/C=C/c2cc[n+](C)cc2)c2ccccc21 do in these assays?
AmpC inh detg: 9.0%; AmpC no deterg: 1.3%; SARS PLP yeast: -1.7%; Pf growth 48h: 0.738µM*; Pf growth 96h: 3.8%; Sm TGR inh: 3.6%

What do the screens show for `N#Cc1sc2nc3c(cc2c1N)CCCC3`?
AmpC inh detg: -15.3%; AmpC no deterg: -21.3%; SARS PLP yeast: -52.9%; Pf growth 48h: 74.0%; Pf growth 96h: 11.7µM*; Sm TGR inh: -5.8%

What do the screens show for `CCOC(=O)c1cc(-c2ccc(OC)cc2)n(CCC(=O)Nc2cccc(C(C)=O)c2)c1C`?
AmpC inh detg: 3.6%; Sm TGR inh: -0.8%

What do the screens show for `Cc1cc(O)cc(=O)n1Cc1ccco1`?
AmpC inh detg: -9.4%; AmpC no deterg: -24.4%; SARS PLP yeast: 1.9%; Pf growth 48h: 30.1%; Pf growth 96h: inconclusive; Sm TGR inh: 0.0%

Results for CCOc1ccccc1Nc1ccc2cc(S(=O)(=O)N3CCCCC3)ccc2n1 ?
AmpC inh detg: 1.5%; Sm TGR inh: 28.8%

How did CCOc1cc(N2CCOCC2)c(OCC)cc1NC(C)C(=O)N1CCC(C)CC1 (centres undefined) do in these assays?
AmpC inh detg: 3.2%; AmpC no deterg: 50.0%; SARS PLP yeast: 28.1%; Pf growth 48h: 10.4µM*; Pf growth 96h: inconclusive; Sm TGR inh: -13.9%

What do the screens show for `Cc1ccc(-c2cc(C(=O)Nc3nccs3)c3ccccc3n2)o1`?
AmpC inh detg: -6.3%; AmpC no deterg: -18.1%; SARS PLP yeast: -53.9%; Pf growth 48h: inconclusive; Pf growth 96h: 9.28µM*; Sm TGR inh: 7.08µM*
